The results in this text go back to ChEMBL document CHEMBL4513216, “Probing the Open Global Health Chemical Diversity Library for Multistage-Active Starting Points for Next-Generation Antimalarials” (ACS Infect Dis, 2020).

About 8,600 (12%) of roughly 69,000 compounds showed an effect of 50% or more. For the sample, strong results were picked, then their nearest neighbours and some compounds at random.

The test system of this assay is Plasmodium berghei. Put plainly: Screen against P. berghei liver stage (PbLuc), transformed with Luciferase, at 10uM. The class given is functional, HepG2. The note with it: tested at 10 uM.
Take `CC(=O)Nc1ccccc1Sc1nc(Br)nn1C`: the INHIBITION is recorded as 5.58%.
Take `O=S(=O)(Nc1cnc(N2CCCC2)nc1)c1ccc(C(F)(F)F)cc1`: the INHIBITION worked out at 37.3%.
With `COc1ccc(NC(=O)COc2nn(C)c3nc(C)cc(C)c23)cn1`, the INHIBITION worked out at 22.8%.
The figure for `O=C(O)c1ccc2c(CN3CCOCC3)c[nH]c2c1` is 56.5%.
The result for `COc1cc(CN(C)C(=O)Cc2c(C)nn(C)c2C)ccc1OC(F)F` reads 93.4%; that for `NC(=O)c1cc(C2CCCN(CCCOc3ccc(F)cc3)C2)n[nH]1` (stereo not drawn), 14.22%; that for `CC(C)[C@@H]1CN(C(=O)C2(c3ccccc3)CCN(C)CC2)C[C@H]1C(=O)O`, 64%.
The figure for `CCC(CO)N(Cc1ccsc1)Cc1cccc(O)c1` (stereo not drawn) is -60.8%; for `CCNc1ncc(C(=O)NCCCc2ccncc2)cn1` it is 19.4%.
With `OC1CCN(c2ccnc3c(F)cc(Br)cc23)CC1`, the INHIBITION was 16.6%.
Consider `CC(=O)N1CCc2c(nc(N(C)C)nc2N(C)CCCC2CCCO2)C1` (stereo not drawn), for which the INHIBITION is listed as 21.7%.
Turning to `CN(CCc1ccccc1)c1cnn(CC(=O)N2CCSCC2)c(=O)c1`, the INHIBITION is recorded as 38.5%.
For the molecule `CC(C)n1nc(Cn2cccn2)c2c1CN(C1CCOCC1)C2`, the INHIBITION came out at -33%.
For `c1ccc(OC[C@]23COC[C@H]2CN(c2ncccn2)C3)nc1`, the INHIBITION is recorded as 31.9%.
In the case of `O=C(c1ncccn1)N1C[C@H]2CCC[C@@]2(COCc2cccnc2)C1`, the INHIBITION is recorded as 45.5%.
As to `Cc1csc(N2CCN(Cc3nccn3C)CC2C)n1` (stereo not drawn), the INHIBITION amounted to 30%.
Take `Cc1cc(C(=O)NCCCn2nccc2C2CC2)c(=O)[nH]c1C`: the INHIBITION is listed as 53.3%.
For the molecule `Cn1c(C(=O)N(CC(N)=O)C2CCCC2)cc(Cl)c1Cl`, the INHIBITION stood at -25.6%.
Consider `N#Cc1cccnc1NCCNC(=O)N1CCCC(N2CCCC2)C1` (stereo not drawn), for which the INHIBITION was 24.6%.
For `O=C(NCCCO)c1nc(-c2ccc3cc[nH]c3c2)no1`, the INHIBITION is -108%.
Turning to `Cc1ccc(N2CC[C@H]3C[C@@H](C(=O)N4CCOCC4)O[C@H]3C2)nn1`, the INHIBITION came out at 34.1%.
Consider `COCC(C)NC(=O)CN1CCCC1` (stereo not drawn), for which the INHIBITION was found to be -9.39%.
With `Fc1cccnc1N1CCOCC2(CCCN(c3nncs3)C2)C1` (stereo not drawn), the INHIBITION was 12.6%.
On to `CC1(NC(=O)Cc2cccs2)CCS(=O)(=O)C1` (stereo not drawn), for which the INHIBITION was 43.1%.
On to `Cc1ccsc1CNC(=O)N1CCC(Cc2cnn(C)c2)C1` (stereo not drawn), for which the INHIBITION is given as 11.083%.
In the case of `c1ccc(Cc2noc(CN3CCOC(Cn4cccn4)C3)n2)cc1` (stereo not drawn), the INHIBITION is 24%.
Turning to `CN(C)c1nc2c(c(N3CCCC3)n1)CCN(C(=O)c1ccc[nH]1)CC2`, the INHIBITION was 34.5%.
`Cc1ccc(C(=O)N2CC[C@H](Oc3cccnc3C)[C@@H](O)CC2)s1`: the INHIBITION is recorded as 44.1%.
`Cc1nnc(SCCC(=O)N(C)Cc2ccc(F)cc2Cl)[nH]1`: the INHIBITION was found to be 51.1%.
The result for `Cc1ccc(CNCC2CNc3cc(C)nn3C2)cn1` (stereo not drawn) reads 33.35%.
With `CCn1ncc2c1CCCC2NCc1ccc2c(c1)OCCO2` (stereo not drawn), the INHIBITION is listed as 1.51%.
On to `COCC(O)CNc1ccc(C#N)cc1C(F)(F)F` (stereo not drawn), for which the INHIBITION came to 77.7%.
For the molecule `Clc1cncc(N2CCCC2c2nnc3n2CCCCC3)n1` (stereo not drawn), the INHIBITION stood at -22.4%.
Consider `CC(=O)Nc1nc(C(=O)N2CCCC(n3cncn3)C2)cs1` (stereo not drawn), for which the INHIBITION came out at 67.6%.
In the case of `Cc1nccn1Cc1cccc(CNC(=O)c2ccn(C)c(=O)c2)c1`, the INHIBITION is 53.8%.
Take `O=S(=O)(NCC(O)c1ccc2c(c1)CCO2)c1ccccc1F` (stereo not drawn): the INHIBITION came to 50.5%.
With `COc1ncccc1C(=O)N1CC[C@H]2C[C@H](c3ccncn3)O[C@@H]2C1`, the INHIBITION is listed as 52%.
On to `O=C(NCCn1ccc(-c2ccccn2)n1)C1CC1`, for which the INHIBITION was -30%.
For `Cc1cc(CN(C)Cc2csc(-c3cccs3)n2)n[nH]1`, the INHIBITION came to 57%.
Regarding `CCC(C)NC(=O)c1cncc(Br)c1` (stereo not drawn), the INHIBITION is on record as -76.5%.
The figure for `CC(=O)N1CCOC(c2cncc(CCC(N)=O)n2)C1` (stereo not drawn) is 10.9%; for `O=C(Nc1cnccn1)[C@H]1CC[C@@H]2[C@@H](CCN2Cc2ccoc2)O1` it is 8.52%.
The result for `CCCOCC1CCN(C(=O)c2cnc(C)nc2O)C1` (stereo not drawn) reads 35.8%.
As for `CC(Cn1cccn1)NCc1csc(COc2ccccc2)n1` (stereo not drawn), the INHIBITION was determined as -2.53%.
The result for `CC(Cn1cccn1)NC(=O)CCC(=O)c1cccs1` (stereo not drawn) reads -13.5%; that for `N#CCCN1CCN(S(=O)(=O)c2ccc(Cl)s2)CC1`, 42%.
As to `CC(=O)c1cccc(OCCCC(=O)N(C)CCc2ccncc2)c1`, the INHIBITION turned out to be -8.19%.
The figure for `COCc1cnc2n1CCN(C(=O)c1oc3ccccc3c1C)C2C` (stereo not drawn) is 52.1%; for `CC(C)(C)c1cnc(CNCC2CCCN2c2cccnn2)o1` (stereo not drawn) it is 34.1%; for `CC(OCC1CC1)C(=O)Nc1cccc(C(=O)Nc2ccccn2)c1` (stereo not drawn) it is 36.5%.
The figure for `CCN(Cc1cccc2c1OCO2)C(=O)NC1CC1` is 36.4%; for `CSc1ccc(NC(=O)Cn2cc(N)cn2)cc1` it is -15%; for `CN1CCOCC2(CCCN(C(=O)c3ccccc3F)C2)C1` (stereo not drawn) it is 34.6%.
